Assay outcomes (PubChem)
Gal4-VP16 FLuc – counter-screen for ROR gamma inhibitors: Gal4-VP16 reporter. Drosophila S2 Gal4-VP16 UAS-luciferase, luminescence, 20 h. 3.5% of 310,000 active. Potency, µM (series often up to 53.6 µM), usual class: inhibitors. AID 2546;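 also: Gal4-VP16 expression switched on by copper sulfate through the metallothionein promoter; nearly all actives have a fitted effect of over 50% in size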
PLK1 PBD inh – inhibitors of human PLK1 polo-box domain binding; Plk1 PBD binding of FITC phosphopeptide, fluorescence polarization; Potency, µM, actives largely listed as inhibitors; 2.8% of 360,000 active; also: series mostly up to about 57 µM; nearly all actives have a fitted effect of over 65% in size
Target sequence (P53350 whole entry, looked up, the tested form may be a part): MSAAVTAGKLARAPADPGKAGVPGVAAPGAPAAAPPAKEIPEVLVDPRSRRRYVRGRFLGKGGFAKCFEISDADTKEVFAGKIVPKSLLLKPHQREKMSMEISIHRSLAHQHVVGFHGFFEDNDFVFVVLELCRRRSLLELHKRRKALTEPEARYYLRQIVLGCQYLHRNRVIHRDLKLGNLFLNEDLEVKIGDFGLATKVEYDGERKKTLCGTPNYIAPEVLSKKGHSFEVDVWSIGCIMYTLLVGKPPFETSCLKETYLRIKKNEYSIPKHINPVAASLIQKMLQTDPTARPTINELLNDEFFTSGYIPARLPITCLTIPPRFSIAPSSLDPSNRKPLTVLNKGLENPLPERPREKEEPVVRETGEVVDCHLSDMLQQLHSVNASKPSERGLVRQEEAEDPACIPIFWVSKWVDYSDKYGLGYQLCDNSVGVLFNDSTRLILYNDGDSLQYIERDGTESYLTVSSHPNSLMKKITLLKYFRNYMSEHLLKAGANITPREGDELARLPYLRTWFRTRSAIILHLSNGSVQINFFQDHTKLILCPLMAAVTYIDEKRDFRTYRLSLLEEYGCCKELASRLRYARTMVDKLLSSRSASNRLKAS
Sfp inh – blocks B. subtilis Sfp PPTase activity; AID 1490; Q9F4F7; Biochemical Sfp PPTase activity, qHTS; Potency, µM, hits mostly inhibitors; 3.5% of 310,000 active;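 also: the enzyme is Sfp with the accession as filed and its product quenches rhodamine fluorescence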
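Reaction rates are the 30-min fluorescence difference (ex 525, em 598 nm) in wells containing 15 nM Sfp, 5 uM rhodamine-CoA and 12.5 uM BHQ-2-YbbR at pH 7.6 with 10 mM MgCl2.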
ALDH1A1 block – inhibitors of human aldehyde dehydrogenase 1A1 | P00352 | Purified ALDH1A1, NADH fluorescence, propionaldehyde substrate | Potency, µM (titrated, usually from 75.3 µM), usual class: inhibitors | 7.3% of 220,000 active | AID 1030; active = well fitted inhibition curve with a large enough effect, not every such curve was filed as active; inconclusive = small, poorly fitted or top-dose-only effect, or another doubt; inactive = no such curve, though single readings can be large or run the other way
RORg inh – ROR gamma (mouse) transcription inhibition; Drosophila S2 Gal4-RORgamma UAS-luciferase reporter, 20 h; Potency, µM (series often up to 53.6 µM), most hits filed as inhibitors; P51450; 5.4% of 310,000 active; AID 2551; also: nearly all actives have a fitted effect of over 60% in size
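Drosophila Schneider cells stably carrying a metallothionein-driven Gal4 DBD–ROR gamma fusion and a UAS-Photinus luciferase reporter were exposed to compound for 1 hr, then induced with copper sulfate (700 uM final) for 20 hr at ambient temperature before luminescence reading.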
Hits are given with their value; i = inactive; ? = inconclusive; nt = no result shown; [ ] = another dose, or the depositor's remark. Shown are actives, neighbours in structure and some others; about 12% of the full set was active somewhere. Unless noted, calls follow the shape of the dose curve; as a rule, active = well fitted curve in the direction sought with a large enough effect; inconclusive = small, poorly fitted or top-dose-only effect, or another doubt; inactive = no such curve, though single readings can be large; an effect the other way counts as inactive or inconclusive.

SMILES	Gal4-VP16 FLuc	PLK1 PBD inh	Sfp inh	ALDH1A1 block	RORg inh
COc1cc(NS(=O)(=O)c2ccc(-n3cccn3)cc2)cc(OC)c1	nt	i	nt	nt	nt
COCc1[nH]nc2c1C(c1c(F)cccc1Cl)C(C#N)=C(N)O2 (stereo unspecified)	18µM	i	?	i	?
Cc1cccc(NC(=O)C(=O)NNC(=O)c2ccc(C(C)(C)C)cc2)c1	10µM	i	i	nt	?
O=C(NNC(=O)c1sc2cccc(Cl)c2c1Cl)NC1CCCCC1	i	i	i	3.55µM	i
O=c1[nH][nH]c2c1C(c1ccc(Cl)c(Cl)c1)OC(CCc1ccccc1)C2 (stereo unspecified)	nt	i	nt	nt	nt
COCCn1c(SCC(=O)NC(C)c2ccc(F)cc2)nc2ccccc21 (stereo unspecified)	i	i	i	nt	i
COc1ccc(C(=O)N/N=C(/C)c2ccc(N3CCCCC3)cc2)cc1	i	30µM	i	?	i
Cc1ccc(S(=O)(=O)N(C)CC(=O)OCC(=O)NC(=O)Nc2ccc3c(c2)OCCO3)cc1	i	27µM	i	?	i
COCC#Cc1ccc(C2NC(C(=O)O)CCC2C)cc1 (stereo unspecified)	i[10 µM]	nt	i	i[13.5 µM]	i[10 µM]
O=C(N/N=C/c1nn(-c2ccccc2)cc1-c1ccccc1)c1ccncc1	3.16µM	i	i	i	1.58µM
COc1ccccc1CNc1nc(=S)[nH]c2cc(OC)c(OC)cc12	?	i	i	nt	i
COc1ccc(Cl)cc1C(=O)Nc1ccc(Br)c(C)n1	i[10 µM]	24µM	i	i	i
CCc1ccc(S(=O)(=O)NC(=S)NC2CCCCC2)cc1	5.62µM	i	i	25.1µM	3.55µM
CN1/C(=C\C=N\NC(=O)c2ccc(O)cc2)C(C)(C)c2ccccc21	2.5µM	i	i	i	4.5µM
CS(=O)(=O)c1cccc(-c2nnc(NC(=O)c3ccc4ncsc4c3)o2)c1	nt	i	nt	nt	nt
N#CCCCSc1nnnn1-c1cc(C(F)(F)F)cc(C(F)(F)F)c1	i	nt	i	i	i
O=C(NCc1ccco1)N1c2ccccc2Sc2ccccc21	35.5µM	i	?	?	?
CCc1cccc(NC(=O)Nc2cccs2)c1	?	i	32µM	i	?
CC(=O)Nc1ccc(S(=O)(=O)N(C2=NCC(C)S2)c2ccccc2)cc1 (stereo unspecified)	i	i	i	12.6µM	i
COc1cccc(NC(=S)N/N=C2/CCCCc3ccccc32)c1	5µM	i	i	?	3.5µM
N#Cc1c(NC(=O)CCC(=O)O)sc2c1CCCC2	i	i	i	i	i
CCc1nnc(NC(=O)c2cc(Cl)ccn2)s1	7.08µM	?	i	nt	4.47µM
CCN(CC)S(=O)(=O)c1cc(NC(=O)CNc2cccc(S(=O)(=O)N3CCCC3)c2)ccc1C	nt	i	nt	nt	nt
CC1(C)c2ccccc2-n2c1cc1oc(=O)cc(O)c1c2=O	i	i	89µM	nt	i
c1ccc2[nH]c(SN3CCOCC3)nc2c1	i	nt	?	0.79µM	i
SMILES	Gal4-VP16 FLuc	PLK1 PBD inh	Sfp inh	ALDH1A1 block	RORg inh
COCCCNC(=O)Cn1cc(C(C)=O)c2ccccc21	i	i	i	i	i
CCn1c(C)nc2cc(C(=O)N/N=C/c3ccccc3C)ccc21	?	i	i	i	?
Cc1ccc(S(=O)(=O)/N=C(\c2ccccc2)N(C)S(=O)(=O)c2ccccc2)cc1	i	?	i	?	i
CCOC(=O)[C@]12CCC=C1N(Cc1cccc3ccccc13)C(=O)[C@H](CC(=O)NCCCOC)C2	nt	i	nt	nt	nt
Cc1cccc(NC(=O)CCC(=O)OCC(=O)c2ccc(Oc3ccc([N+](=O)[O-])cc3)cc2)c1	i	11µM	i	7.1µM	i
COc1ccc(C(CNC(=O)Cn2c(=O)oc3ccccc32)N(C)C)cc1 (stereo unspecified)	i	i	20µM	nt	i
Cc1ccc(C2(C)NC(=O)N(CC(=O)Nc3ccc(-c4nc5ccc(C)cc5s4)cc3)C2=O)cc1 (stereo unspecified)	i	i	i	nt	?
O=C(N/N=C/c1ccc[nH]1)c1ccc([N+](=O)[O-])cc1	5.62µM	i	i	i	3.98µM
COc1ccc(-c2nc3cc(C)ccn3c2NCc2ccc3c(c2)OCO3)cc1	?	i	?	?	7.1µM
